# In the library only some 2.4% were active in any assay of this set; here they are far more common.
# Pf Dd2 inh: P. falciparum Dd2 growth inhibitors, primary screen, SYBR Green fluorescence, single dose replicates | 72 h; stronger effect = lower value | 94,000 compounds, 2.3% hits | activity change, % at 10 µM; in the data active = activity change below about -80%; inconclusive = no clear call, values can overlap the other calls
# C diff growth: C. difficile growth inhibitors, primary screen, HTS; Clostridium difficile clinical isolate growth, OD600, 24 h; stronger effect = lower value; growth activity, negative = inhibition, % at 16 µg/mL (by protocol); 86,000 compounds, 0.25% hits; AID 1259249, 2017;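 active = mean growth activity at or below -80% and every replicate also at or below -80%; inconclusive = mean at or below -80% but some replicate above -80%; inactive = mean growth activity above -80%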
# A number is an active result; 0 = inactive; ? = inconclusive; - = no result given; ! = not active in a repeat.
SMILES,Pf Dd2 inh,C diff growth
C[C@H]1CN([C@@H](C)CO)S(=O)(=O)c2ccc(C#Cc3ccccc3F)cc2O[C@H]1CN(C)C(=O)Cc1cccnc1,-83,0
CCC(=O)N1CCC2(CC1)CN(S(C)(=O)=O)[C@@H](CO)c1[nH]c3cc(OC)ccc3c12,0,0
C[C@H](CO)N1C[C@H](C)[C@@H](CN(C)S(=O)(=O)c2ccccc2)Oc2ccc(NC(=O)Cc3cn(C)c4ccccc34)cc2C1=O,-87,0
Cc1ccc(S(=O)(=O)Nc2ccc3c(c2)C(=O)N([C@H](C)CO)C[C@H](C)[C@H](CN(C)S(=O)(=O)c2ccc(F)cc2)OCCCC[C@H](C)O3)cc1,0,0
CCC(=O)N1CC2(C1)CN(S(=O)(=O)c1ccccc1)[C@H](CO)c1[nH]c3cc(OC)ccc3c12,0,0
CO[C@H]1CN(C)C(=O)c2ccc(NC(=O)Nc3cc(Cl)cc(Cl)c3)cc2OC[C@H](C)NC[C@@H]1C,0,0
COc1ccc(C#Cc2ccc([C@@H]3[C@H]4CN(Cc5ccccc5F)CCCCN4[C@H]3CO)cc2)cc1,0,-94
C[C@@H]1CCCCO[C@H](CN(C)C(=O)Nc2cccc3ccccc23)[C@@H](C)CN([C@H](C)CO)C(=O)c2cc(NC(=O)c3ccncc3)ccc2O1,0,0
COc1ccc2c3c([nH]c2c1)[C@H](CO)N(Cc1cccnc1)CC31CN(C(=O)c2cccnc2)C1,0,0
N#Cc1cccc(-c2ccc3c(c2)[C@H]2[C@H](CCN2Cc2ccncc2)[C@@H](CO)N3)c1,-89,0
COc1ccccc1NC(=O)Nc1ccc2c(c1)C(=O)N(C)C[C@@H](OC)[C@H](C)CN(Cc1ccccc1Cl)[C@H](C)CO2,0,0
C[C@H]1CN([C@@H](C)CO)C(=O)c2cccc(NS(=O)(=O)c3ccc(Cl)cc3)c2O[C@@H]1CN(C)Cc1ccc(C(=O)Nc2ccccc2N)cc1,0,0
COc1ccc(NC(=O)N2[C@@H]3CNC[C@H]2C3c2ccc(-c3ccc(OC)cc3)cc2)cc1 (some centres not stated),0,0
COc1cccc(C#Cc2ccc3c(c2)[C@@H]2[C@@H](CCN2C(=O)c2ccccc2F)[C@@H](CO)N3C)c1,0,-97
Cc1noc(C)c1S(=O)(=O)Nc1ccc2c(c1)CC(=O)N([C@H](C)CO)C[C@H](C)[C@@H](CN(C)Cc1ccc(C(=O)Nc3ccccc3N)cc1)O2,0,0
Cc1noc(C)c1S(=O)(=O)Nc1ccc2c(c1)CC(=O)N([C@@H](C)CO)C[C@@H](C)[C@@H](CN(C)Cc1ccc(C(=O)Nc3ccccc3N)cc1)O2,-93,0
C[C@@H]1CN([C@H](C)CO)C(=O)c2cccc(NC(=O)c3nc4ccccc4s3)c2O[C@H]1CN(C)C(=O)NC1CCCCC1,-89,-
C[C@H](CO)N1C[C@H](C)[C@@H](CN(C)Cc2ccc(C(=O)Nc3ccccc3N)cc2)Oc2ccc(NS(=O)(=O)c3ccc(F)cc3)cc2CC1=O,?,0
COc1ccc(CN(C)C[C@@H]2OCCCC[C@H](C)Oc3ccc(NC(=O)Nc4cccc5ccccc45)cc3C(=O)N([C@H](C)CO)C[C@H]2C)cc1,-90,-94
COc1ccc2c3c([nH]c2c1)[C@H](CO)N(C(=O)CN(C)C)CC31CCN(Cc2ccccc2)CC1,-82,0
C[C@@H]1CN([C@H](C)CO)C(=O)c2cc(NC(=O)Nc3ccc(C(F)(F)F)cc3)ccc2O[C@@H](C)CCCCO[C@@H]1CN(C)Cc1ccc2c(c1)OCO2,0,0
COc1ccc(NC(=O)N(C)C[C@@H]2Oc3ccc(NC(=O)Nc4ccc(F)cc4)cc3C(=O)N([C@@H](C)CO)C[C@@H]2C)cc1,0,0
COCC(=O)N1[C@H](C#N)[C@@H](c2ccccc2-c2ccccc2)[C@H]1CO,-93,0
Cn1cnc(S(=O)(=O)N2C[C@@H](O)COC[C@@H]3O[C@@H](CC(=O)NCc4cc(F)cc(F)c4)CC[C@H]32)c1,0,-
CO[C@H]1CN(C)C(=O)c2ccc(NC(=O)C3CCCC3)cc2OC[C@@H](C)N(C(=O)CC2CC2)C[C@@H]1C,0,-
SMILES,Pf Dd2 inh,C diff growth
C[C@@H]1CN([C@@H](C)CO)C(=O)Cc2cc(NS(=O)(=O)c3ccc(F)cc3)ccc2O[C@H]1CN(C)Cc1ccc(C(=O)Nc2ccccc2N)cc1,0,0
CCCC(=O)N1CC2(C1)CN(Cc1cccnc1)[C@H](CO)c1[nH]c3cc(OC)ccc3c12,0,0
CCC(=O)N1CCC2(CC1)CN(S(=O)(=O)c1ccccc1)[C@@H](CO)c1[nH]c3cc(OC)ccc3c12,-92,0
COc1cccc(CN2CCCCN3[C@H](C2)[C@@H](c2ccc(C#Cc4cccnc4)cc2)[C@@H]3CO)c1,0,0
CO[C@@H]1CN(C)C(=O)c2ccc(NC(C)=O)cc2OC[C@@H](C)N(C(=O)c2ccncc2)C[C@H]1C,0,-
COc1ccc(S(=O)(=O)Nc2ccc3c(c2)CC(=O)N([C@H](C)CO)C[C@H](C)[C@H](CN(C)S(=O)(=O)c2ccc(C)cc2)O3)cc1,-86,0
C[C@H](CO)N1C[C@H](C)[C@H](CN(C)S(=O)(=O)c2ccc(Cl)cc2)OCCCC[C@H](C)Oc2ccc(NS(=O)(=O)c3ccc(Cl)cc3)cc2C1=O,0,0
COc1ccc2c3c([nH]c2c1)[C@H](CO)NCC31CCN(S(=O)(=O)c2ccccc2)CC1,0,0
COc1ccc(S(=O)(=O)Nc2ccc3c(c2)C(=O)N([C@H](C)CO)C[C@@H](C)[C@@H](CN(C)S(=O)(=O)c2ccc(OC)cc2)O3)cc1,0,0
COc1cccc(NC(=O)N2[C@@H]3CNC[C@H]2C3c2ccc(-c3ccccc3)cc2)c1 (some centres not stated),0,0
CCC(=O)N1C[C@H](C)[C@@H](OC)CN(C)C(=O)c2ccc(NC(=O)c3cc(C)on3)cc2OC[C@H]1C,0,0
Cc1cccc(S(=O)(=O)N(C)C[C@@H]2OCc3ccccc3-c3c(n(C)c4ccccc34)C(=O)N([C@@H](C)CO)C[C@@H]2C)c1,-85.9,-
C[C@H](CO)N1C[C@H](C)[C@H](CN(C)C(=O)Cc2ccncc2)Oc2cc(C#CC3CCCC3)ccc2S1(=O)=O,0,0
COc1cccc(-c2ccc(C3[C@H]4CNC[C@@H]3N4C(=O)Nc3ccc(C(F)(F)F)cc3)cc2)c1 (some centres not stated),0,-94!
C[C@@H]1CCCCO[C@@H](CN(C)Cc2ccc(Cl)c(Cl)c2)[C@@H](C)CN([C@H](C)CO)C(=O)c2cc(NC(=O)Nc3ccc(F)cc3)ccc2O1,0,-
Cc1ccc(S(=O)(=O)Nc2ccc3c(c2)C(=O)N([C@H](C)CO)C[C@@H](C)[C@H](CN(C)C(=O)Nc2cccc4ccccc24)OCCCC[C@@H](C)O3)cc1,0,0
C[C@@H]1CN([C@H](C)CO)C(=O)Cc2cc(NS(=O)(=O)c3ccc(Cl)cc3)ccc2O[C@@H]1CN(C)Cc1ccc(C(=O)Nc2ccccc2N)cc1,-85,0
COc1ccc(NC(=O)N2C[C@@H](O)COC[C@H]3O[C@@H](CC(=O)N4CCN(C)CC4)CC[C@@H]32)cc1,0,-
COc1ccc(NC(=O)N2[C@@H]3CNC[C@H]2C3c2ccc(-c3ccccc3C)cc2)cc1 (some centres not stated),0,0
CO[C@@H]1CN(C)C(=O)c2ccc(NC(=O)Nc3ccccc3Cl)cc2OC[C@@H](C)N(C)C[C@H]1C,-87.1,-
C[C@H]1CN([C@@H](C)CO)C(=O)Cc2cc(NS(=O)(=O)c3ccc(Cl)cc3)ccc2O[C@@H]1CN(C)Cc1ccc(C(=O)Nc2ccccc2N)cc1,-85,0

# Bioassay records deposited in PubChem BioAssay by Broad Institute.
